# Assay results reported in PubChem BioAssay AID463173 (ICCB-Longwood Screening Facility, Harvard Medical School, 2010).
# Out of some 52,000 compounds screened, about 4,300 (8.3%) were called active. Many of the other results were omitted from the sample, so actives are more common in it than they were. Values without a mark were called inactive. Cut-off read from the data, not from the text of the source: active = survival mostly below about 52% (no sharp cut-off); inactive = mostly above about 56%.
# Test system: DeltatarO mutant
# Test: S. aureus survival, RN4220 and DeltatarO strains – OD600, teichoic acid synthesis inhibitors, primary screen (AID 463173)
# Details: S. aureus RN4220 wild type/DeltatarO growth, OD600, 18 h, hits give low values, concentration not given here
row,SMILES,survival
1,O=c1c2ccccc2[nH]c(=S)n1-c1ccccc1,90%
2,N#Cc1cc(F)c(N2CCNCC2)cc1Cl,74%
3,CC(=O)NC1CC2CCC(C1)N2 (stereo unspecified),98%
4,Cc1ccc(-n2c(/C=C/c3ccccc3)nc3ccccc3c2=O)cc1Cl,68%
5,CC(C)NCc1ccc2c(c1)OCO2,76%
6,O=C1NC(=S)NC(=O)C1C1CCCCC1,74%
7,CC(C)c1ccc(OCC(=O)N2CCN(CCc3ccncc3)CC2)cc1,44% (active)
8,COc1ccc(C(=O)Nc2ccc(Cl)cc2C(=O)c2ccccc2)c(OC)c1,2% (active)
9,CCOC(=O)c1ccc(NC(=O)CSc2nc3c(cc2C#N)N2CCC3CC2)cc1,76%
10,CC(C)(C)c1ccc(OCC(=O)Nc2ccc(Cl)cc2C(=O)c2ccccc2)cc1,70%
11,CNC(=O)Oc1c(Cl)cc(Cl)cc1Cl,96%
12,COc1ccc(NC(=O)CCc2nc(C3=CCN(Cc4cccc(C)c4)CC3)no2)c(OC)c1,91%
13,COc1cc(C(c2c(O)c3ccccc3oc2=O)c2c(C)n(C)n(-c3ccccc3)c2=O)ccc1O (stereo unspecified),53%
14,Cc1ccccc1-n1nc(C)c2c1NC(=O)CSC2c1ccccc1C(F)(F)F (stereo unspecified),39% (active)
15,Cc1ccc(-n2c(/C=C\c3ccc(F)cc3)nc3ccccc3c2=O)cc1Cl,90%
16,COc1ccc(-n2c(/C=C\c3ccccc3F)nc3ccccc3c2=O)cc1OC,89%
17,Cc1ccc(Cn2cccc(C(=O)Nc3ccc4c(c3)OCO4)c2=O)cc1,75%
18,Cn1cc(/C=C/c2nc3ccccc3c(=O)n2-c2ccccc2)c2ccccc21,77%
19,c1cc(CN2CCNCC2)ccn1,105%
20,Cc1ccnc(NS(=O)(=O)c2ccc(N=Cc3c(O)n(C)c(=O)n(C)c3=O)cc2)n1,93%
21,O=C1CC(c2cccnc2)Nc2ccc3ccccc3c21 (stereo unspecified),86%
22,CCOc1ccccc1CN(CCc1ccc2c(c1)OCO2)Cc1ccc(CC)cc1,111%
23,O=C(Nc1ccc(Cl)cc1C(=O)c1ccccc1)c1cc(Cl)cc(Cl)c1,150%
24,Cc1ccc(NC(=O)N(Cc2ccc3c(c2)OCO3)C2CCN(Cc3ccccc3)CC2)cc1F,87%

row,SMILES,survival
1,O=S1(=O)N(Cc2ccccc2)CCCN1Cc1cccc(Cl)c1,71%
2,CN(C)c1ccc(NC(=O)c2sc3nc4c(cc3c2N)N2CCC4CC2)cc1,146%
3,O=C(COc1ccc(Cl)cc1)Nc1ccc(Cl)cc1C(=O)c1ccccc1,83%
4,Cn1c(=O)n(C)c2cc(CNCCc3ccccc3F)ccc21,68%
5,O=C(COc1ccccc1Cl)N1CCN(CCc2ccncc2)CC1,95%
6,COc1cccc(NC(=O)Cn2cc(C(=O)c3ccccc3)c3ccccc32)c1,47%
7,Cc1ccc(-n2c(/C=C/c3cc(Br)cs3)nc3ccccc3c2=O)cc1,74%
8,COc1ccc(C(c2c(O)c3ccccc3oc2=O)c2c(C)n(C)n(-c3ccccc3)c2=O)cc1 (stereo unspecified),57%
9,COc1ccc(C2CC(=O)Oc3c2c(=O)oc2ccccc32)c(OC)c1OC (stereo unspecified),75%
10,Cc1cccc(Cn2cccc(C(=O)Nc3nc4ccccc4s3)c2=O)c1,122%
11,CCNCC1(c2ccc(OC)c(OC)c2)CCCC1,94%
12,Cc1nc2ccccc2c(=O)n1-c1cccc(O)c1,96%
13,CCN1CCN(Cc2nnnn2C(C)(C)C)CC1,100%
14,COc1ccc(-c2nc(CN3C(=O)CN=C(c4ccccc4)c4ccccc43)c(C)o2)cc1,84%
15,CCc1ccc(OCC(=O)N2CCN(CCc3ccncc3)CC2)cc1,98%
16,Cc1ccc(Cl)cc1NC(=O)N(Cc1ccc2c(c1)OCO2)C1CCN(Cc2ccccc2)CC1,55%
17,CCc1ccc(NC(=O)c2cccn(Cc3cccc([N+](=O)[O-])c3)c2=O)cc1,89%
18,CCCC12CN3CC(C)(CN(C1)C3c1c(C)[nH]c(=O)[nH]c1=O)C2=O (stereo unspecified),81%
19,CCCOc1ccc(C2SCC(=O)Nc3c2c(C)nn3-c2cccc(C)c2)cc1OC (stereo unspecified),41% (active)
20,O=C(c1ccc2c(c1)N(Cc1ccc(F)cc1Cl)C(=O)c1ccccc1S2)N1CCC2(CC1)OCCO2,101%
21,N#CC(C#N)=Cc1sc2ccccc2c1Cl,93%
22,O=C(Cn1cc(C(=O)c2ccccc2)c2ccccc21)Nc1ccc(Br)cc1,48%
23,COc1ccccc1CNCCc1ccccc1,95%
24,COc1ccc(OC)c(NC(=O)Cn2cc(C(=O)c3ccccc3F)c3ccccc32)c1,70% (active)

row,SMILES,survival
1,Cc1cccc(NC(=O)Cn2cc(C(=O)c3ccccc3)c3ccccc32)c1,130%
2,Cc1ccc(C(C)C)c(OCC(=O)N2CCN(CCc3ccncc3)CC2)c1,42% (active)
3,Cc1ccc(-n2c(/C=C/c3ccc(Br)s3)nc3ccccc3c2=O)cc1C,90%
4,O=C1CC(=O)N(c2ccccc2)C(=O)N1c1ccccc1,90%
5,Cc1ccccc1-n1c(/C=C/c2ccccc2F)nc2ccccc2c1=O,5% (active)
6,CCOC(=O)c1ccc(NC(=O)c2sc3nc4c(cc3c2N)N2CCC4CC2)cc1,68%
7,C=C1N2CCC(CC2)C1(O)c1ccc(C)cc1 (stereo unspecified),44% (active)
8,CCc1cccc(NC(=O)CN2C(=O)CN=C(c3ccccc3F)c3cc(Cl)ccc32)c1,94%
9,Nc1c(C(=O)Nc2ccc(F)c(Cl)c2)sc2nc3c(cc12)N1CCC3CC1,65%
10,N#Cc1cc2c(nc1SCC(=O)Nc1cccc(C(F)(F)F)c1)C1CCN2CC1,4% (active)
11,O=c1c2ccccc2nc(/C=C/c2ccccc2)n1-c1ccccc1F,69%
12,Cc1cccc(-n2c(/C=C/c3c[nH]c4ccccc34)nc3ccccc3c2=O)c1,26% (active)
13,Cc1cc(C)cc(OCC(=O)Nc2ccc(Cl)cc2C(=O)c2ccccc2)c1,82%
14,CCCSc1nc2ccccc2c(=O)n1-c1ccccc1OC,-2% (active)
15,OC1CCNC2CCCCC12 (stereo unspecified),94%
16,CC1(C)CC(NC(=O)CN2CCCC2=O)CC(C)(C)N1,79%
17,COc1ccc2c(c1OC)C(=O)OC2C1c2cc3c(cc2CCN1C)OCO3 (stereo unspecified),69%
18,CC(c1ccccc1)n1cncc1C(=O)N1CCCC1=O (stereo unspecified),87%
19,Cc1cccnc1-n1c(C)nc2ccccc2c1=O,76%
20,Cc1ccc(OCC(=O)N2CCN(CCc3ccncc3)CC2)cc1C,53%
21,Cc1ccc2c(c1)C(Cc1nc3ccccc3c(=O)n1-c1ccc(Br)cc1)C(=O)N2 (stereo unspecified),73%
22,O=C(Nc1ccc(Br)cc1C(=O)c1ccccc1Cl)c1ccc(Br)cc1,144%
23,Cc1ccc(Cn2cccc(C(=O)Nc3nc4ccc(C)cc4s3)c2=O)cc1,117%
24,COc1cc(OC)cc(C(=O)Nc2ccc(Cl)cc2C(=O)c2ccccc2Cl)c1,171%

row,SMILES,survival
1,O=C(CN1C(=O)CN=C(c2ccccc2)c2ccccc21)Nc1cccc(C(F)(F)F)c1,57%
2,COc1ccc(OC)c(C(c2c(O)c3ccccc3oc2=O)c2c(C)n(C)n(-c3ccccc3)c2=O)c1 (stereo unspecified),56%
3,CCOc1ccc2nc(NC(=O)c3cccn(Cc4ccccc4Cl)c3=O)sc2c1,87%
4,COc1cccc(-n2c(/C=C\c3ccc(Cl)cc3)nc3ccccc3c2=O)c1,30% (active)
5,Cc1cccc(-n2nc(C)c3c2NC(=O)CSC3c2ccccc2Cl)c1 (stereo unspecified),43% (active)
6,CCCCCn1c(=O)c(C(=O)Nc2ccccc2S(N)(=O)=O)c(O)c2ccccc21,0% (active)
7,CCN(CC)C(=O)c1ccc(NC(=O)c2ccc(-c3nn(C)c(=O)c4ccccc34)cc2)cc1,68%
8,Cc1ccc(NC(=O)N(Cc2ccc3c(c2)OCO3)C2CCN(Cc3ccccc3)CC2)cc1Cl,128%
9,CC1=CC(=O)C2=C(C)CC(O)C3C(C)C(=O)OC3C12 (stereo unspecified),100%
10,COc1cccc(-n2c(/C=C/c3cccc(C)c3)nc3ccccc3c2=O)c1,0% (active)
11,COc1ccc(/C=C/c2nc3ccccc3c(=O)n2-c2ccc(C)cc2)cc1O,85%
12,N#Cc1cccc(NC(=O)CSc2nc3c(cc2C#N)N2CCC3CC2)c1,88%
13,O=C(Nc1ccc2c(c1)OCCO2)c1cccn(Cc2cccc([N+](=O)[O-])c2)c1=O,94%
14,Cc1cccc(-n2c(/C=C/c3cccc4ccccc34)nc3ccccc3c2=O)c1,94%
15,CCOC(=O)c1ccc(NC(=O)c2cccn(Cc3ccccc3F)c2=O)cc1,86%
16,CCOc1ccccc1NC(=O)c1cccn(Cc2ccccc2C)c1=O,70%
17,CCN(CC)CCSc1nc2ccccc2c(=O)n1-c1ccc(Cl)cc1,148%
18,CN1CCN(c2oc(-c3ccc(COc4ccccc4)o3)nc2C#N)CC1,41% (active)
19,CC(C)C(=O)N1N=C(c2cccnc2)CC1(O)C(F)(F)F (stereo unspecified),66%
20,Cc1ccc(-n2c(/C=C/c3cccc4ccccc34)nc3ccccc3c2=O)cc1,77%
21,Cc1ccc(C(C)(C)C)c(OCC(=O)Nc2ccc(Cl)cc2C(=O)c2ccccc2)c1,66%
22,CN1CCN(C(=O)COc2cccc3ccccc23)CC1,98%
23,N#Cc1cc2c(nc1SCC(=O)Nc1ccc(Cl)c(C(F)(F)F)c1)C1CCN2CC1,-1% (active)
24,Cc1cccc(-n2c(/C=C/c3ccccc3O)nc3ccccc3c2=O)c1,0% (active)
